Results: the supplement of paper PMC10338343
± gives the standard deviation.

Columns and labels:
[1] = system: MILI (PIWIL2) piRISC loaded with piRNA #1 (26 nt); assay: pre-steady-state target cleavage rate (min^-1); guide: piRNA #1 5'p-UGAGGUAGUAGGUUGUAUAGUAUCCA; higher = faster piRNA-guided slicing of the target; conditions: auxiliary factor: 500 nM mouse GTSF1;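 note: 1 nM active piRISC with 0.1 nM target library at 33 °C single turnover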
In short: (§1)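 Reactions were run for 0–8 or 0–960 min at 33 °C in HEPES–potassium acetate buffer, combining 1 nM active affinity-purified piRISC with one synthetic guide, […] transcribed, DNA-blocked target RNA library and, in some cases, 500 nM GTSF1 partner protein. Sequencing of uncleaved targets followed, with normalisation to depth and to weakly complementary targets. Three trials were pooled, k3 was capped at 0.0001 min^-1, and the pre-steady-state cleavage rate was taken from a burst-and-steady-state fit.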

[2] = system: EfPiwi piRISC loaded with piRNA #1 (26 nt); assay: pre-steady-state target cleavage rate (min^-1); auxiliary factor: 500 nM Ephydatia muelleri Gtsf1; guide: piRNA #1 5'p-UGAGGUAGUAGGUUGUAUAGUAUCCA; MIWI and MILI are mouse PIWI proteins and EfPiwi is from a freshwater sponge; tags in brackets are library labels; higher = faster piRNA-guided slicing of the target
In short: as §1

GGAGACCUAACUAUACAACCCACUACCUCA
pre-steady-state target cleavage rate [1]: 0.0098 ± 0.0041
pre-steady-state target cleavage rate [2]: 0.00404 ± 0.0036

GGAGUGGAUACUAAUACAACCUACUACCUCA
pre-steady-state target cleavage rate [1]: 0.135 ± 0.0082
pre-steady-state target cleavage rate [2]: 0.08 ± 0.032

GGAGACCUGACUAUACAACCUACUACCUCA
pre-steady-state target cleavage rate [1]: 0.125 ± 0.028
pre-steady-state target cleavage rate [2]: 0.0243 ± 0.01

GGAGACCAUACUAUACAUCCUACUACGUCA
pre-steady-state target cleavage rate [1]: 0.158 ± 0.027
pre-steady-state target cleavage rate [2]: 0.00585 ± 0.0034

GGAGAGGAUAGUAUACAACCUACUACGUCA
pre-steady-state target cleavage rate [1]: 0.0614 ± 0.0098
pre-steady-state target cleavage rate [2]: 0.0031 ± 0.0021

GGAGUGGAUACUAUACAACCUACCUACCUCA
pre-steady-state target cleavage rate [1]: 0.128 ± 0.0098
pre-steady-state target cleavage rate [2]: 0.00423 ± 0.0017

GGAGACGAUACUAUACAACCUACUACGUGA
pre-steady-state target cleavage rate [1]: 0.0822 ± 0.021
pre-steady-state target cleavage rate [2]: 0.00515 ± 0.0026

GGAGACCUUUCAAUACAACCUACUACCUCA
pre-steady-state target cleavage rate [1]: 0.0649 ± 0.017
pre-steady-state target cleavage rate [2]: 0.00501 ± 0.0042

GGAGACCUAACUAUACAACCUACUUCCUCA
pre-steady-state target cleavage rate [1]: 0.0606 ± 0.02
pre-steady-state target cleavage rate [2]: 0.00336 ± 0.0029

GGAGUGGAUACUAUACAACCGUACUACCUCA
pre-steady-state target cleavage rate [1]: 0.00369 ± 0.0022
pre-steady-state target cleavage rate [2]: 0.00658 ± 0.0027

GGAGACGAUACUAUAGAACCUUCUACCUCA
pre-steady-state target cleavage rate [1]: 0.00459 ± 0.0021
pre-steady-state target cleavage rate [2]: 0.00285 ± 0.0016

GGAGACCAUCCUAUACAACCUACUACCUCA
pre-steady-state target cleavage rate [1]: 0.16 ± 0.03
pre-steady-state target cleavage rate [2]: 0.01 ± 0.006

GGAGUGGAUACUAUAAAACCUACUACCUCA
pre-steady-state target cleavage rate [1]: 0.161 ± 0.0081
pre-steady-state target cleavage rate [2]: 0.00522 ± 0.0025

GGAGACCUAUGUAUACAACCUACUACUCUCA
pre-steady-state target cleavage rate [1]: 0.117 ± 0.013
pre-steady-state target cleavage rate [2]: < 0.0001

GGAGACGAUACUAUACAACCUAUCUACCUCA
pre-steady-state target cleavage rate [1]: 0.17 ± 0.017
pre-steady-state target cleavage rate [2]: 0.00473 ± 0.0019

GGAGACCAUACAUAUACAACCUACUACCUCA
pre-steady-state target cleavage rate [1]: 0.101 ± 0.013
pre-steady-state target cleavage rate [2]: 0.0645 ± 0.025

GGAGACCGUACUAUACAACCUACUACCUCA
pre-steady-state target cleavage rate [1]: 0.157 ± 0.021
pre-steady-state target cleavage rate [2]: 0.156 ± 0.049

GGAGACGAUUCUAUACAACCUUCUACCUCA
pre-steady-state target cleavage rate [1]: 0.0216 ± 0.0072
pre-steady-state target cleavage rate [2]: 0.00518 ± 0.0027

GGAGAGGAUACUAUACAACCGACUACCUCA
pre-steady-state target cleavage rate [1]: 0.00439 ± 0.0027
pre-steady-state target cleavage rate [2]: 0.00504 ± 0.002

GGAGACCUACCUAUACAACCUACUACCUCA
pre-steady-state target cleavage rate [1]: 0.117 ± 0.026
pre-steady-state target cleavage rate [2]: 0.0239 ± 0.012

GGAGUGGAUACUAUACAACCUACUACGUGA
pre-steady-state target cleavage rate [1]: 0.0157 ± 0.0044
pre-steady-state target cleavage rate [2]: 0.00378 ± 0.0015

GGAGACCUAUGAAUACAACCUACAUACCUCA
pre-steady-state target cleavage rate [1]: 0.00848 ± 0.0021
pre-steady-state target cleavage rate [2]: < 0.0001

GGAGACGAUACUAUUCAACCUACUACGUCA
pre-steady-state target cleavage rate [1]: 0.0915 ± 0.011
pre-steady-state target cleavage rate [2]: 0.00311 ± 0.0016

GGAGUGGUUACUAUACAACCUACAACCUCA
pre-steady-state target cleavage rate [2]: 0.00227 ± 0.0015

GGAGACCAUACUAUACAACCUACUUGGUCA
pre-steady-state target cleavage rate [2]: 0.00392 ± 0.0029

GGAGACGAUACUAUACAACCAACUAGCUCA
pre-steady-state target cleavage rate [2]: 0.00457 ± 0.0027

GGAGACGAUACUAUACAACCUAGAACCUCA
pre-steady-state target cleavage rate [2]: 0.00278 ± 0.0012

GGAGUGGAUACUAUACUAGCUACUACCUCA
pre-steady-state target cleavage rate [2]: 0.0081 ± 0.0031

GGAGACCUAUGAUAUGAUCCUAGUACCUCA
pre-steady-state target cleavage rate [2]: < 0.0001

GGAGACCAUACUAUACAUCCUACUAGCUCA
pre-steady-state target cleavage rate [2]: 0.00265 ± 0.0024

GGAGACGAUACUAAACAAGCUACUACCUCA
pre-steady-state target cleavage rate [2]: 0.00331 ± 0.0031

GGAGACCUAACUAUACAACCACUACCUCA
pre-steady-state target cleavage rate [2]: 0.00546 ± 0.0044

GGAGUGGAUACUAUACAACCUAGUACCACA
pre-steady-state target cleavage rate [2]: 0.0035 ± 0.0016

GGAGACCUAUGAAUAGAACCUACUAGCUCA
pre-steady-state target cleavage rate [2]: < 0.0001

GGAGAGGAUACUAUACAACCAACUAGCUCA
pre-steady-state target cleavage rate [2]: 0.00313 ± 0.0016

GGAGACGAUACUAUACAACCUACUAGGUCA
pre-steady-state target cleavage rate [2]: 0.0052 ± 0.002

GGAGACCUAUGUAUACAACCUACAUGCUCA
pre-steady-state target cleavage rate [2]: < 0.0001

GGAGAGGAUACUAUACGAACCUACUACCUCA
pre-steady-state target cleavage rate [2]: 0.0069 ± 0.0052

GGAGAGGAUACUAUACAACCUACUCCUCA
pre-steady-state target cleavage rate [2]: 0.00473 ± 0.0025

GGAGAGGAUACUAUACAACCUAGUAGCUCA
pre-steady-state target cleavage rate [2]: 0.00479 ± 0.0019

GGAGAGGAUACUAUACAACCUACGUACCUCA
pre-steady-state target cleavage rate [2]: 0.00321 ± 0.0014

GGAGUGGAUACUAUACAACCUACUAGCCUCA
pre-steady-state target cleavage rate [2]: 0.00369 ± 0.0017

GGAGACCUAUCUAUACAACCUAGUACGUCA
pre-steady-state target cleavage rate [2]: 0.00316 ± 0.0024

GGAGACGAUACUAUACAACCUACUAACCUCA
pre-steady-state target cleavage rate [2]: 0.0059 ± 0.0019

GGAGACCUAUGAUAUGUUCCUACAACGUCA
pre-steady-state target cleavage rate [2]: < 0.0001

GGAGACGAUACUAUACAACCUUCUAGCUCA
pre-steady-state target cleavage rate [2]: 0.00455 ± 0.0027

GGAGACCUAUCUAUACCAACCUACUACCUCA
pre-steady-state target cleavage rate [2]: 0.00573 ± 0.0036

GGAGACCUAACUAUACAACCUACUACCCCA
pre-steady-state target cleavage rate [2]: 0.00474 ± 0.0039

GGAGACCUAUGAUAUCAACCUACAUGCUCA
pre-steady-state target cleavage rate [2]: < 0.0001

GGAGAGGAAACUAUACAACCUACUUCCUCA
pre-steady-state target cleavage rate [2]: 0.00302 ± 0.0017

GGAGUCGAUACUAUACAACCUAGUACCUCA
pre-steady-state target cleavage rate [2]: 0.00334 ± 0.0014

GGAGACCAUACUAUACAACCUAGUACGUCA
pre-steady-state target cleavage rate [2]: 0.00483 ± 0.0024

GGAGACCAUACUAUACAACCCUACUACCUCA
pre-steady-state target cleavage rate [2]: 0.00693 ± 0.0035

GGAGUGGAUACUAUACAACCAACUUCCUCA
pre-steady-state target cleavage rate [2]: 0.00287 ± 0.0019

GGAGACCUAACUAUACAACCUAGUACCACA
pre-steady-state target cleavage rate [2]: 0.00588 ± 0.0049

GGAGACCAUACUAUACAACCUACAACCUCA
pre-steady-state target cleavage rate [2]: 0.00489 ± 0.0019

GGAGACGAUACUAUACAAGCCUACUACCUCA
pre-steady-state target cleavage rate [2]: 0.00444 ± 0.0036

GGAGAGGAUACUAUACAACCUUCUUCCUCA
pre-steady-state target cleavage rate [2]: 0.00382 ± 0.0025

GGAGUGGAUACUAUAGAUCCUACUACCUCA
pre-steady-state target cleavage rate [2]: 0.0045 ± 0.0029

GGAGUGGAUACUAUACAACCUAGUAGCUCA
pre-steady-state target cleavage rate [2]: 0.00485 ± 0.0018

GGAGAGGAUACUAUACAACCUUCAACCUCA
pre-steady-state target cleavage rate [2]: 0.00352 ± 0.0022

GGAGACCAUACUAUACAAUCCUACUACCUCA
pre-steady-state target cleavage rate [2]: 0.00501 ± 0.0032

GGAGUGGAUACUAUACAACCUAGUUCCUCA
pre-steady-state target cleavage rate [2]: 0.00239 ± 0.0021

GGAGACGAUACUAUACAACAUACUACCUCA
pre-steady-state target cleavage rate [2]: 0.00522 ± 0.0024

GGAGUGGAUUCUAUACAACCUUCUACCUCA
pre-steady-state target cleavage rate [2]: 0.00415 ± 0.0028

GGAGUGGAUACUAUACAACCUACUUCCUGA
pre-steady-state target cleavage rate [2]: 0.00267 ± 0.0023
